Molecules are shown by their SMILES. About 13,000 (27%) of roughly 48,000 compounds showed an effect of 50% or more. The list shows a part of the results.

The subject of this assay is Wolbachia pipientis. The experiment in a line: Anti-Wolbachia Cell-Based Screen. The assay is classed as functional. Details: scale not given: in the data most compounds retested in dose-response had high values. As to conditions: 5 µM.
`Cc1ccc(CNCCC(O)(c2nccn2C)C(F)(F)F)o1` (stereo not drawn): the “Percent Effect” value is on record as -16.77%.
Turning to `CCc1noc(C(C)N(C)CC(=O)Nc2cccc(C)n2)n1` (stereo not drawn), the “Percent Effect” value is reported as 0.4126%.
The figure for `Cc1nc(CN2CCN(Cc3nccn3C)CC2)no1` is 1.161%.
Consider `Cc1cc(C(=O)N2CCCN(Cc3nccn3C)CC2)no1`, for which the “Percent Effect” value is listed as 89.63%.
Consider `CCN(CC)S(=O)(=O)N1CC[C@H](c2ccccc2)[C@@H]2[C@H]1CCCCN2C`, for which the “Percent Effect” value is reported as 135.6%.
The figure for `COc1ccccc1OCC(=O)NS(=O)(=O)c1ccc(F)cc1F` is -4.254%; for `CN(Cc1cncs1)C1CCN(C(=O)OC(C)(C)C)CC1` it is 3.797%.
In the case of `CSc1ccc(NC(=O)Cc2cccc(O)c2)nc1` it was -26.55%; in that of `CCS(=O)(=O)N1CCC2(CC1)CCn1c(-c3cnn(C)c3)cnc12.O=C(O)C(F)(F)F`, 2.009%.
For `N#CC1(C(=O)Nc2ccc(OC(F)F)cc2)CCCC1`, the “Percent Effect” value is -4.632%.
On to `CN(C)c1ccc(CNC(=O)NCCc2cn3ccccc3n2)cn1`, for which the “Percent Effect” value is reported as 118.9%.
Consider `Cc1cc(C)c(NC(=O)Nc2cnn(CC(O)CN(C)C)c2)c(C)c1` (stereo not drawn), for which the “Percent Effect” value turned out to be 101.9%.
The figure for `Cn1cc(CNCC2Cn3nnc(-c4ccccc4)c3CO2)cn1` (stereo not drawn) is -12.32%.
Turning to `CC(C)Cn1cnc(S(=O)(=O)Nc2cccnc2-n2cccn2)c1`, the “Percent Effect” value is recorded as -21.79%.
Turning to `NC(=O)c1ccc(=O)n(Cc2cc(Br)ccc2Cl)n1`, the “Percent Effect” value was 5.907%.
With `CC(Nc1cccc(CN2CCOC2=O)c1)C(=O)Nc1ccccc1F` (stereo not drawn), the “Percent Effect” value is -4.647%.
In the case of `Cc1ccccc1CNC(=O)C1CCN(Cc2nccn2C)CC1` it was 101.3%; in that of `O=C(Cc1ccc2c(c1)OCCO2)NCCc1nnc2n1CCC2`, -0.3257%; in that of `Cc1nc(COC[C@@H]2CC[C@H]3[C@H](CCN3C(=O)C3CC3)O2)cs1`, -1.141%.
The figure for `O=C(C1SCCc2sccc21)N1CCN(C2CC2)C(=O)C1` (stereo not drawn) is -5.096%.
Consider `Cc1ccc(C(=O)N2CC[C@@H]3[C@H]2CCC(=O)N3CC2CC2)o1`, for which the “Percent Effect” value is recorded as 4.088%.
The figure for `O=C(NCCN1CCOCC1)N1CCN(c2ccccc2)CC1` is -9.765%; for `CCNC(=O)COc1ccccc1N1CCCC(C)C1` (stereo not drawn) it is -0.1998%.
In the case of `Cc1csc(CNC(=O)NCC(O)c2cccc(Cl)c2)n1` (stereo not drawn) it was -23.66%.
In the case of `CC(C)n1cc(S(=O)(=O)NCCc2nnc3ccccn23)cn1` it was -12.48%.
Consider `Cc1ccc2[nH]c(CNC(=O)C3CC4(CCNCC4)CN3C)nc2c1C` (stereo not drawn), for which the “Percent Effect” value is on record as 105.7%.
Regarding `N#CCCN(Cc1ccco1)C(=O)Cc1ccc(-n2cnnn2)cc1`, the “Percent Effect” value turned out to be -12.81%.
In the case of `COc1cc(CNCc2ccnc(N3CCOCC3)c2)cc(OC)c1` it was 97.96%; in that of `N#Cc1ccc(C2CC(=O)Nc3c2cnn3C2CCCC2)cc1` (stereo not drawn), 11.66%; in that of `CC1CCCN(CCNC(=O)c2ccn(-c3ccc(F)cc3)n2)C1` (stereo not drawn), 89.11%.
On to `CCn1cc2c(n1)CN(Cc1ccoc1)CC2COCC1CC1.O=C(O)C(F)(F)F` (stereo not drawn), for which the “Percent Effect” value stood at -14.5%.
In the case of `CN(CC(=O)N1CC(Oc2ccccc2Cl)C1)Cc1ccncc1` it was -2.119%; in that of `CN(C)C(=O)c1nc2c(s1)CCCN2Cc1ccccc1`, -4.503%.
The figure for `CCCS(=O)(=O)N1C[C@@H]2CN(Cc3ccco3)CCO[C@@H]2C1.O=C(O)C(F)(F)F` is 4.107%; for `COCc1noc(CN2CC(=O)N(C)c3ccccc3C2=O)n1` it is -11.96%.
On to `CCOCC(=O)N1CC(=O)Nc2cc(Br)ccc21`, for which the “Percent Effect” value was determined as -5.264%.
Regarding `CCC(CC)c1cc(CNC(=O)N2CCOC(C)C2)on1` (stereo not drawn), the “Percent Effect” value is listed as 0.178%.
As for `CN(CC(=O)N1CCCC1c1ccccn1)Cc1ccccc1` (stereo not drawn), the “Percent Effect” value is listed as -5.131%.
For the molecule `CC(C)N1c2sc(-c3ccccc3)nc2CC1C(=O)NCCCO` (stereo not drawn), the “Percent Effect” value is recorded as 3.342%.
For `Cc1ccc(C(O)CNCCn2cccn2)cc1C` (stereo not drawn), the “Percent Effect” value was -13.13%.
The figure for `CCS(=O)(=O)N1CCC(c2nnc(CN3CCCC3)n2C2CC2)CC1` is -2.411%; for `Cc1n[nH]c(=O)c2c(NC(=O)CN3CCC(C)CC3)oc(C)c12` it is 8.431%; for `CC(C)C(C)N(C(=O)Cn1nc2n(c1=O)CCCCC2)C1CC1` (stereo not drawn) it is 119.1%.
With `CN(C)C(=O)N1CCc2ccc(=O)[nH]c2CC1`, the “Percent Effect” value was -8.1%.
In the case of `Cc1ccc(Cc2sc(NC(=O)C(C)S(C)(=O)=O)nc2C)cc1` (stereo not drawn) it was -9.615%.
For `COc1ccc(F)cc1C(=O)N1CCCC(n2nc(C)nc2C)C1` (stereo not drawn), the “Percent Effect” value is -10.5%.
`CCc1c(C)nc2cc(C3CCN(CCc4ccccc4)C3)nn2c1O` (stereo not drawn): the “Percent Effect” value is given as 76.13%.
The figure for `CC(C)N[C@@H]1CO[C@H](CNC(=O)c2cccs2)[C@H]1O` is 0.5301%; for `CNC(=O)N1CC[C@@H]2CN(CCc3cccc(OC)c3)S(=O)(=O)[C@@H]2CC1` it is -2.748%; for `CCN(Cc1cccc(C(=O)Nc2ncc(C)s2)c1)[C@H]1COC[C@@H]1O` it is -30.5%.
In the case of `Cc1cnc(CN2CCCC(c3cc(C(F)(F)F)[nH]n3)C2)cn1` (stereo not drawn) it was -5.55%; in that of `Cc1nccn1-c1ncccc1CNC(=O)c1ccc(O)nc1`, -1.557%; in that of `CC(=O)c1cc(CC(=O)NCc2c(F)cccc2F)cs1`, -9.682%.

The values above are taken from ChEMBL document CHEMBL3988442, “University of Dundee, Small-Polar-MMV Screening Library” (2021).
